# Among all 5,500 compounds or so, about 2,000 (36%) were called active. Another 18% or so got no clear call; they are omitted. The list shows a part of the results. Unmarked numbers belong to inactive results. No stated cut-off is given here; in the data, active means normalized growth mostly below about 0.91 (no sharp cut-off); inconclusive means no clear call, values can overlap the other calls; inactive means mostly above about 0.92.
# Assay: chemical genetic growth profiling, strain panel (AID 1159580);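 further: tested at 20 µM; growth read once vehicle control cultures reached saturation at 30 °C; 1 = growth at the plate median or of vehicle wells; lower values mean less growth of the strain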
# Settings: S. cerevisiae deletion strains, growth OD
# [1] = locus YAR019C, strain CDC15, hits give low values
# [2] = locus YBL105C, strain PKC1, hits give low values
# [3] = locus YBR135W, strain CKS1, hits give low values
# [4] = locus YBR136W, strain MEC1, hits give low values
# [5] = locus YBR160W, strain CDC28, hits give low values
# [6] = locus YDL017W, strain CDC7, hits give low values
# [7] = locus YDL028C, strain MPS1, hits give low values
# [8] = locus YDL101C, strain DUN1, hits give low values
# [9] = locus YDL108W, strain KIN28, hits give low values
# [10] = locus YDL132W, strain cdc53, hits give low values
# [11] = locus YDL214C, strain PRR2, hits give low values
# [12] = locus YDR052C, strain DBF4, hits give low values
# [13] = locus YDR054C, strain cdc34, hits give low values
# [14] = locus YDR226W, strain ADK1, hits give low values
# [15] = locus YDR477W, strain SNF1, hits give low values
# [16] = locus YER123W, strain YCK3, hits give low values
# [17] = locus YER133W, strain GLC7, hits give low values
# [18] = locus YFL009W, strain cdc4, hits give low values
# [19] = locus YFL029C, strain CAK1, hits give low values
# [20] = locus YFR003C, strain YPI1, hits give low values
# [21] = locus YFR019W, strain FAB1, hits give low values
# [22] = locus YFR028C, strain CDC14, hits give low values
# [23] = locus YGR040W, strain KSS1, hits give low values
# [24] = locus YGR052W, strain FMP48, hits give low values
# [25] = locus YGR092W, strain DBF2, hits give low values
# [26] = locus YHR030C, strain SLT2, hits give low values
# [27] = locus YHR079C, strain IRE1, hits give low values
# [28] = locus YHR082C, strain KSP1, hits give low values
# [29] = locus YHR205W, strain SCH9, hits give low values
# [30] = locus YIL147C, strain SLN1, hits give low values
# [31] = locus YJL095W, strain BCK1, hits give low values
# [32] = locus YJL128C, strain PBS2, hits give low values
# [33] = locus YJL157C, strain FAR1, hits give low values
# [34] = locus YJR016C, strain ILV3, hits give low values
# [35] = locus YJR066W, strain TOR1 (second series), hits give low values
# [36] = locus YJR066W, strain TOR1, hits give low values
# [37] = locus YKL048C, strain ELM1, hits give low values
# [38] = locus YKL067W, strain YNK1, hits give low values
# [39] = locus YKL101W, strain HSL1, hits give low values
# [40] = locus YKL193C, strain SDS22, hits give low values
# [41] = locus YKL203C, strain TOR2, hits give low values
# [42] = locus YLR113W, strain HOG1, hits give low values
# [43] = locus YLR133W, strain CKI1, hits give low values
# [44] = locus YLR403W, strain SFP1, hits give low values
# [45] = locus YML070W, strain DAK1, hits give low values
# [46] = locus YMR001C, strain CDC5, hits give low values
# [47] = locus YMR205C, strain PFK2 (second series), hits give low values
# [48] = locus YMR277W, strain FCP1, hits give low values
# [49] = locus YNL006W, strain LST8, hits give low values
# [50] = locus YNL020C, strain ARK1, hits give low values
# [51] = locus YNL161W, strain CBK1, hits give low values
# [52] = locus YNL183C, strain NPR1, hits give low values
# [53] = locus YNL207W, strain RIO2, hits give low values
# [54] = locus YNL222W, strain SSU72, hits give low values
# [55] = locus YNL307C, strain MCK1 (second series), hits give low values
# [56] = locus YOL078W, strain AVO1, hits give low values
# [57] = locus YOL136C, strain PFK27, hits give low values
# [58] = locus YOR061W, strain CKA2, hits give low values
# [59] = locus YOR119C, strain RIO1, hits give low values
# [60] = locus YOR231W, strain MKK1, hits give low values
# [61] = locus YOR329C, strain SCD5, hits give low values
# [62] = locus YPL031C, strain PHO85, hits give low values
# [63] = locus YPL153C, strain RAD53, hits give low values
# [64] = locus YPL204W, strain HRR25, hits give low values
# [65] = locus YPL209C, strain IPL1, hits give low values
# [66] = locus YPL256C, strain CLN2, hits give low values
# [67] = locus YPR025C, strain CCL1, hits give low values
# [68] = locus YPR106W, strain ISR1, hits give low values
# [69] = locus YPR111W, strain DBF20, hits give low values
# [70] = strain NNK1, hits give low values
# [71] = strain TSCII, hits give low values
# [72] = locus YGR078C, strain PAC10, hits give low values
# [73] = locus YGR229C, strain SMI1, hits give low values
# [74] = locus YJR075W, strain HOC1, hits give low values
# [75] = locus YMR263W, strain SAP30, hits give low values
# [76] = locus YMR307W, strain GAS1, hits give low values
# [77] = locus YNL153C, strain GIM3, hits give low values
# [78] = locus YPL241C, strain CIN2, hits give low values
structure (smiles),measurement,setting,value
CC(C)(C)c1cc2nc(C(F)(F)F)cc(NNC(=O)c3ccc(Cl)cc3)n2n1,normalized growth,[1],0.978
same,normalized growth,[2],0.994
same,normalized growth,[3],0.977
same,normalized growth,[4],0.989
same,normalized growth,[5],0.978
same,normalized growth,[6],0.996
same,normalized growth,[7],0.984
same,normalized growth,[8],0.991
same,normalized growth,[9],0.981
same,normalized growth,[10],0.974
same,normalized growth,[11],1.01
same,normalized growth,[12],0.989
same,normalized growth,[13],0.978
same,normalized growth,[14],0.982
same,normalized growth,[15],1.03
same,normalized growth,[16],0.999
same,normalized growth,[17],1.03
same,normalized growth,[18],0.981
same,normalized growth,[19],0.981
same,normalized growth,[20],0.992
same,normalized growth,[21],0.966
same,normalized growth,[22],0.979
same,normalized growth,[23],1.01
same,normalized growth,[24],1.12
same,normalized growth,[25],0.952
same,normalized growth,[26],1.04
same,normalized growth,[27],0.989
same,normalized growth,[28],1.06
same,normalized growth,[29],0.99
same,normalized growth,[30],0.983
same,normalized growth,[31],0.991
same,normalized growth,[32],0.961
same,normalized growth,[33],1.02
same,normalized growth,[34],0.977
same,normalized growth,[35],0.991
same,normalized growth,[36],1.05
same,normalized growth,[37],0.986
same,normalized growth,[38],1
same,normalized growth,[39],1.01
same,normalized growth,[40],0.977
same,normalized growth,[41],1.07
same,normalized growth,[42],0.983
same,normalized growth,[43],0.995
same,normalized growth,[44],0.991
same,normalized growth,[45],1
same,normalized growth,[46],0.994
same,normalized growth,[47],1
same,normalized growth,[48],0.973
same,normalized growth,[49],0.988
same,normalized growth,[50],1.01
same,normalized growth,[51],0.991
same,normalized growth,[52],0.988
same,normalized growth,[53],0.981
same,normalized growth,[54],0.975
same,normalized growth,[55],1
same,normalized growth,[56],0.98
same,normalized growth,[57],1.01
same,normalized growth,[58],0.995
same,normalized growth,[59],1.11
same,normalized growth,[60],0.988
same,normalized growth,[61],0.997
same,normalized growth,[62],1.03
same,normalized growth,[63],1.03
same,normalized growth,[64],1.05
same,normalized growth,[65],0.988
same,normalized growth,[66],0.994
same,normalized growth,[67],0.988
same,normalized growth,[68],0.988
same,normalized growth,[69],0.976
same,normalized growth,[70],0.983
same,normalized growth,[71],0.984
Cc1cc(NC(=O)Nc2ccc3c(ccn3C)c2)sn1,normalized growth,"locus YAL040C, strain CLN3, hits give low values",0.993
same,normalized growth,"locus YDR363W, strain ESC2, hits give low values",1.02
same,normalized growth,"locus YER002W, strain NOP16, hits give low values",0.992
same,normalized growth,[72],0.999
same,normalized growth,[73],1
same,normalized growth,[74],1
same,normalized growth,[75],0.968
same,normalized growth,[76],0.996
same,normalized growth,[77],1.04
same,normalized growth,"locus YNL175C, strain NOP13, hits give low values",1.02
same,normalized growth,"locus YNL197C, strain WHI3, hits give low values",0.983
same,normalized growth,"locus YNL224C, strain SQS1, hits give low values",0.996
same,normalized growth,"locus YOR083W, strain WHI5 (second series), hits give low values",1.01
same,normalized growth,[78],0.992
CC(C)(C)OC(=O)NC1CCN(C(=O)c2ccc(Cl)cc2Cl)CC1,normalized growth,"locus YAL013W, strain DEP1, hits give low values",1
same,normalized growth,"locus YBR229C, strain ROT2, hits give low values",0.993
same,normalized growth,"locus YCL061C, strain MRC1, hits give low values",1.01
same,normalized growth,[8],0.995
same,normalized growth,"locus YDL134C, strain PPH21, hits give low values",0.999
same,normalized growth,"locus YDR150W, strain NUM1, hits give low values",0.95
same,normalized growth,"locus YEL061C, strain CIN8, hits give low values",1
same,normalized growth,[72],1
same,normalized growth,[73],1.01
same,normalized growth,[26],1.11
same,normalized growth,"locus YHR087W, strain rtc3, hits give low values",0.996
same,normalized growth,"locus YJL187C, strain SWE1, hits give low values",1.01
same,normalized growth,"locus YJR043C, strain POL32, hits give low values",0.997
same,normalized growth,[74],0.999
same,normalized growth,"locus YKL190W, strain CNB1, hits give low values",1.01
same,normalized growth,"locus YLR039C, strain RIC1, hits give low values",1.02
same,normalized growth,"locus YLR058C, strain SHM2 (second series), hits give low values",1
same,normalized growth,"locus YLR085C, strain ARP6, hits give low values",1.03
same,normalized growth,"locus YLR262C, strain YPT6, hits give low values",1.09
same,normalized growth,"locus YML094W, strain GIM5, hits give low values",1.04
same,normalized growth,"locus YMR219W, strain ESC1, hits give low values",0.996
same,normalized growth,[75],0.989
same,normalized growth,[76],0.824
same,normalized growth,"locus YNL128W, strain TEP1, hits give low values",1.01
same,normalized growth,[77],1
same,normalized growth,"locus YNL298W, strain CLA4 (second series), hits give low values",1.01
same,normalized growth,"locus YNL322C, strain KRE1, hits give low values",0.995
same,normalized growth,"locus YNR030W, strain Alg12, hits give low values",1.02
same,normalized growth,"locus YPL055C, strain LGE1, hits give low values",1.08
same,normalized growth,[78],1.01
same,normalized growth,"locus YPR135W, strain CTF4, hits give low values",1
CC(C)(C)c1csc(NC(=O)Nc2ccc(Cl)cc2)n1,normalized growth,[1],0.989
same,normalized growth,[2],0.972
same,normalized growth,[3],0.973
same,normalized growth,[4],0.976
same,normalized growth,[5],0.985
same,normalized growth,[6],0.982
same,normalized growth,[7],0.973
same,normalized growth,[8],0.974
same,normalized growth,[9],0.978
same,normalized growth,[10],0.974
same,normalized growth,[11],0.684 (active)
same,normalized growth,[12],0.983
same,normalized growth,[13],0.974
same,normalized growth,[14],0.973
same,normalized growth,[15],0.605 (active)
same,normalized growth,[16],0.466 (active)
same,normalized growth,[17],0.534 (active)
same,normalized growth,[18],0.972
same,normalized growth,[19],0.97
same,normalized growth,[20],0.981
same,normalized growth,[21],0.722 (active)
same,normalized growth,[22],0.97
same,normalized growth,[23],0.634 (active)
same,normalized growth,[24],0.304 (active)
same,normalized growth,[25],0.48 (active)
same,normalized growth,[26],0.39 (active)
same,normalized growth,[27],0.509 (active)
same,normalized growth,[28],0.466 (active)
same,normalized growth,[29],0.583
same,normalized growth,[30],0.972
same,normalized growth,[31],0.345 (active)
same,normalized growth,[32],0.905
same,normalized growth,[33],0.81
same,normalized growth,[34],0.981
same,normalized growth,[35],0.625 (active)
same,normalized growth,[36],0.452 (active)
same,normalized growth,[37],0.609 (active)
same,normalized growth,[38],0.732 (active)
same,normalized growth,[39],0.441 (active)
same,normalized growth,[40],0.981
same,normalized growth,[41],0.565 (active)
same,normalized growth,[42],0.28 (active)
same,normalized growth,[43],0.687 (active)
same,normalized growth,[44],0.601 (active)
same,normalized growth,[45],0.441 (active)
same,normalized growth,[46],0.97
same,normalized growth,[47],0.705 (active)
same,normalized growth,[48],0.974
same,normalized growth,[49],0.979
same,normalized growth,[50],0.67 (active)
same,normalized growth,[51],0.969
same,normalized growth,[52],0.281 (active)
same,normalized growth,[53],0.97
same,normalized growth,[54],0.983
same,normalized growth,[55],0.553 (active)
same,normalized growth,[56],0.982
same,normalized growth,[57],0.719
same,normalized growth,[58],0.732
same,normalized growth,[59],0.524 (active)
same,normalized growth,[60],0.5 (active)
same,normalized growth,[61],0.982
same,normalized growth,[62],0.43 (active)
same,normalized growth,[63],0.481 (active)
same,normalized growth,[64],0.529 (active)
same,normalized growth,[65],0.98
same,normalized growth,[66],0.44 (active)
same,normalized growth,[67],0.977
same,normalized growth,[68],0.97
same,normalized growth,[69],0.967
same,normalized growth,[70],0.953
same,normalized growth,[71],0.981
